Data published in the supplement of paper PMC6089552.
Hit rate of the full screen: of about 3,200 compounds, about 300 (9.4%) showed activity. The list comes from a sample in which actives are over-represented; it also holds similar structures and randomly drawn compounds.

System: A673/TR/shEF
Assay: cell viability (LOESS-normalised, relative to median of negative controls) (log2 ratio); higher = more viable cells (less compound effect), active = hit call of the paper (over 3 MAD below the median)
Conditions: treatment time: 72 h
Procedure, shortened: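 Viability of A673/TR/shEF Ewing sarcoma cells was determined by CellTiter-Glo luminescence. The cells, at 1,500 per well in 384-well plates, were grown with or without doxycycline from 24 h before compound addition to switch on EWS-FLI1 shRNA knockdown, then exposed for three days to library compounds at two or more concentrations or to DMSO controls. Signals were LOESS-corrected plate by plate, normalised to the negative-control median and log2-transformed.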

[1] = 0.25 µM, library screen: screen1, EWS-FLI1 expression: high (no doxycycline)
[2] = 0.25 µM, library screen: screen1, EWS-FLI1 expression: low (doxycycline-induced shRNA knockdown)
[3] = 2.5 µM, library screen: screen1, EWS-FLI1 expression: high (no doxycycline)
[4] = 2.5 µM, library screen: screen1, EWS-FLI1 expression: low (doxycycline-induced shRNA knockdown)
[5] = 0.103 µM, library screen: screen3, EWS-FLI1 expression: high (no doxycycline)
[6] = 0.103 µM, library screen: screen3, EWS-FLI1 expression: low (doxycycline-induced shRNA knockdown)
[7] = 0.308 µM, library screen: screen3, EWS-FLI1 expression: high (no doxycycline)
[8] = 0.308 µM, library screen: screen3, EWS-FLI1 expression: low (doxycycline-induced shRNA knockdown)
[9] = 0.926 µM, library screen: screen3, EWS-FLI1 expression: high (no doxycycline)
[10] = 0.926 µM, library screen: screen3, EWS-FLI1 expression: low (doxycycline-induced shRNA knockdown)
[11] = 2.8 µM, library screen: screen3, EWS-FLI1 expression: high (no doxycycline)
[12] = 2.8 µM, library screen: screen3, EWS-FLI1 expression: low (doxycycline-induced shRNA knockdown)
[13] = 8.3 µM, library screen: screen3, EWS-FLI1 expression: high (no doxycycline)
[14] = 8.3 µM, library screen: screen3, EWS-FLI1 expression: low (doxycycline-induced shRNA knockdown)
[15] = 25 µM, library screen: screen3, EWS-FLI1 expression: high (no doxycycline)
[16] = 25 µM, library screen: screen3, EWS-FLI1 expression: low (doxycycline-induced shRNA knockdown)
[17] = 0.25 µM, library screen: screen2, EWS-FLI1 expression: high (no doxycycline)
[18] = 0.25 µM, library screen: screen2, EWS-FLI1 expression: low (doxycycline-induced shRNA knockdown)
[19] = 2.5 µM, library screen: screen2, EWS-FLI1 expression: high (no doxycycline)
[20] = 2.5 µM, library screen: screen2, EWS-FLI1 expression: low (doxycycline-induced shRNA knockdown)

Measured: cell viability (log2)

COc1ccc(C(C)C(=O)c2ccc(O)cc2O)cc1 (configuration not stated)
inactive: [1] 0.0783 | [2] 0.0339 | [3] 0.16 | [4] 0.123

CCOc1ccc(C(=O)c2cc(O)c(OC)c(OC)c2O)cc1
inactive: [1] 0.0714 | [2] 0.0518 | [3] 0.162 | [4] 0.129

CC(=O)OC1CCC2(C)C3=C(CC[C@H]2C1(C)C)[C@@]1(C)CC[C@@H]([C@@H](C)CCC=C(C)C)[C@]1(C)CC3 (some centres not stated)
inactive: [1] 0.058 | [2] -0.000522 | [3] 0.0338 | [4] -0.0772

CCN1C(=O)/C(=C\c2cn(CCC#N)nc2-c2ccc(F)cc2)SC1=S
inactive: [1] 0.0868 | [2] 0.118 | [3] 0.107 | [4] -0.0141

O=C(NCc1ccco1)/C(=C\c1ccco1)NC(=O)c1cccs1
inactive: [1] 0.0268 | [2] 0.0429 | [3] 0.0986 | [4] 0.0245

O[C@@H](c1cc(C(F)(F)F)nc2c(C(F)(F)F)cccc12)[C@H]1CCCCN1
inactive: [1] 0.149 | [2] 0.0284 | [3] 0.156 | [4] 0.0765

OCC1OC(O)C(O)C(O)C1O (configuration not stated)
inactive: [5] 0.00138 | [6] 0.0347 | [7] 0.0849 | [8] 0.0509 | [9] 0.0635 | [10] 0.0529 | [11] 0.0615 | [12] 0.0566 | [13] 0.0472 | [14] -0.0279 | [15] 0.168 | [16] 0.04

C=C1c2cccc(O)c2C(O)=C2C(=O)[C@]3(O)C(O)=C(C(N)=O)C(=O)[C@@H](N(C)C)[C@@H]3[C@@H](O)[C@H]12
inactive: [5] -0.0411 | [6] 0.0402 | [2] 0.0695 | [7] -0.0282 | [8] 0.0462 | [9] -0.105 | [10] 0.0725 | [4] 0.152 | [11] -0.0751 | [12] 0.0891 | [13] -0.0644 | [14] 0.0589 | [15] -0.0984 | [16] 0.0914
active: [1] -0.16 | [3] -0.0967

C[C@H]1c2cccc(O)c2C(O)=C2C(=O)[C@]3(O)C(O)=C(C(N)=O)C(=O)[C@@H](N(C)C)[C@@H]3[C@@H](O)[C@@H]21
inactive: [1] 0.0339 | [2] 0.251 | [17] 0.0723 | [18] 0.0745 | [3] 0.0598 | [4] 0.256 | [19] -0.00226 | [20] 0.0538

C=C1c2c(Cl)ccc(O)c2C(O)=C2C(=O)[C@]3(O)C(O)=C(C(N)=O)C(=O)[C@@H](N(C)C)[C@@H]3[C@@H](O)[C@H]12.O=C(O)c1cc(S(=O)(=O)O)ccc1O
active: [1] -0.128 | [3] -0.126
inactive: [2] 0.0882 | [4] 0.0927

CN(C)c1ccc(O)c2c1C[C@H]1C[C@H]3[C@H](N(C)C)C(=O)C(C(N)=O)=C(O)[C@@]3(O)C(=O)C1=C2O
active: [1] -0.177 | [3] -0.0936
inactive: [2] -0.0588 | [17] 0.0664 | [18] 0.133 | [4] 0.0344 | [19] 0.00725 | [20] 0.0554

CCCCCCCCCCCCCCC[C@@H](O)[C@H](CO)NC(C)=O
inactive: [17] 0.176 | [18] 0.139 | [19] 0.0603 | [20] 0.124

NC(=S)c1ccc[n+]([C@@H]2O[C@H](COP(=O)(O)OP(=O)(O)OC[C@H]3O[C@@H](n4cnc5c(N)ncnc54)[C@H](OP(=O)(O)O)[C@@H]3O)[C@@H](O)[C@H]2[O-])c1
inactive: [17] 0.209 | [18] 0.145 | [19] 0.254 | [20] 0.143

Clc1ccc(CN2CCN(Cc3c[nH]c4ccccc34)CC2)cc1
inactive: [1] 0.142 | [2] 0.175 | [3] 0.152 | [4] 0.116

COc1ccc2c(c1)OCC(=Cc1ccc(OC)c(O)c1)C2=O
inactive: [1] 0.111 | [2] 0.0739 | [3] 0.125 | [4] 0.0254

CCOC(=O)C1=C(C)NC2=C(C(=O)CC(C)(C)C2)C1c1coc2ccccc2c1=O (configuration not stated)
inactive: [1] 0.113 | [2] 0.123 | [3] 0.0647 | [4] 0.0912

COc1ccc(CNS(=O)(=O)c2ccc(NC(C)=O)cc2)cc1
inactive: [1] 0.136 | [2] 0.114 | [3] 0.073 | [4] 0.0317

CC(=O)O[C@@H]1CC2C(C)(C)CCC[C@]2(C)C2CC[C@]3(C)C(=CC(=O)O[C@H]3c3ccoc3)[C@@]21C (some centres not stated)
inactive: [1] 0.0969 | [2] 0.0706 | [3] 0.0583 | [4] 0.123

CC1=C(C(=O)OC2CCCC2)C(c2coc3ccccc3c2=O)C2=C(CCCC2=O)N1 (configuration not stated)
inactive: [1] 0.0306 | [2] 0.112 | [3] 0.0744 | [4] 0.0338

Cc1cc(=O)c2c(o1)-c1c(cc(O)c(O)c1C(=O)O)OC2
inactive: [1] 0.0145 | [2] 0.0255 | [3] 0.0451 | [4] 0.0692

N[C@@H](CCC(=O)O)C(=O)O
inactive: [17] 0.193 | [18] 0.073 | [19] 0.108 | [20] 0.15

N[C@H](CO)C(=O)O
inactive: [17] 0.128 | [18] 0.103 | [19] 0.162 | [20] 0.112

N[C@@H](CC(=O)O)C(=O)O
inactive: [18] 0.087 | [19] 0.0127 | [20] 0.00419
active: [17] -0.146

CNc1ccccc1C(=O)N1CCc2c([nH]c3ccccc23)C1=O
inactive: [1] 0.0191 | [2] -0.0744 | [3] 0.0945 | [4] 0.0188

COC1[C@H](O)[C@@H](O)C(O)[C@H](O)[C@H]1O (some centres not stated)
inactive: [1] 0.0827 | [2] 0.0562 | [3] 0.177 | [4] 0.115

CC(=O)O[C@H]1CC[C@]2(C)[C@H]3C(=O)C=C4[C@@H]5C[C@@](C)(C(=O)O)CC[C@]5(C)CC[C@@]4(C)[C@]3(C)CC[C@H]2C1(C)C
inactive: [1] 0.0602 | [2] 0.011 | [3] 0.129 | [4] 0.0507
